Laboratory results: PubChem BioAssay AID2734 (National Center for Advancing Translational Sciences (NCATS), 2010)
Inconclusive results are not listed. Where a call stands in place of a potency, no number is given. Calls of active or inactive are those of the source. Calls follow the shape of the dose curve; as a rule, active = well fitted inhibition curve with a large enough effect; inconclusive = small, poorly fitted or top-dose-only effect, or effect the other way; inactive = no such curve, though single readings can be large or run the other way.

experiment: High Content Assay for Compounds that inhibit the Assembly of the Perinucleolar Compartment: DNA Intercalation/PicoGreen Displacement Assay; details: fluorescence (intercalation counter-screen); series mostly up to 57.1 µM
From the text: High Content Assay for Compounds that inhibit the Assembly of the Perinucleolar Compartment
NIH Chemical Genomics Center [NCGC]
NIH Molecular Libraries Probe Centers Network [MLPCN]
Assay Submitter (PI): Sui Huang, Northwestern University, Feinberg School of Medicine, Cell and Molecular Biology, Chicago, Illinois.
The perinucleolar compartment (PNC) is a non-membrane-bound nuclear subdomain that is associated with but structurally distinct from the nucleolus. The PNC is a heritable trait, in which the number of PNCs per cell in daughter cells often mimics that of their mother cells. The PNC is heterogeneous in shape, is stable through interphase, disassembles during mitosis, and reassembles in early G1. The PNC is concentrated with newly synthesized RNA polymerase III (pol III) RNAs (MRP RNA, RNAse P H1 RNA, hY RNAs[hY1, 2, 5], Alu RNA, and SRP [7SL] RNA) and RNA binding proteins (nucleolin, PTB, CUG-BP, KSRP, Raver1, Raver2, and Rod).
Extensive in vitro studies have shown that the PNC is unique to tumor cells and preferentially forms in tumor cells derived from solid tissues. Examination of cancer cell lines from various origins and malignant capacities has shown that PNC prevalence correlates with the malignancy of tumors and has the potential to be developed as a pan-cancer prognostic marker.
Although the PNC is associated with a DNA locus and a handful of components have been identified, much remains to be investigated regarding the structure and function of the PNC and its mechanistic link to cancer. We have previously shown that PNC prevalence reduction is a valid strategy to identify compounds that can be used to study the structure and function of the PNC. It is necessary, however, to create a screening platform that is able to test a large number of compounds in an automated fashion. Here we report the development and robustness of an automated whole-cell phenotypic image-based screening assay that is capable of identifying such compounds.
Therefore, we conducted a DNA intercalation/displacement assay on the lead candidates in order to exclude compounds with this mechanism of action. PicoGreen is a DNA intercalator that becomes excitable at 488 nm and emits at 520 nm when bound to DNA. Compounds which displace the dye will decrease fluorescence intensity and were considered DNA intercalators/displacers. In order to rule out potential fluorescence artifacts, a measurement of compound plus DNA only was also calculated.
1. A supercoiled plasmid (pBR322) was diluted to 200 ng/ml in TE and 2 ul was dispensed into 1536 well black plates Multidrop Combi.(ThermoFisher).
2. Followup compounds dissolved in 100% DMSO were transferred using a pintool (23 nl).
3. Compounds were incubated in the presence of DNA for 30 minutes at room temperature.
4. A baseline signal was measured using an Envision PMT based plate reader using a 488 nm excitation filter and a 520 nm emission filter.
5. The PicoGreen dye (Invitrogen) was diluted in TE and 2 ul/well was dispensed to the 1536 well plate using a Multidrop Combi.
6. Plates were incubated at 37 C for 10 minutes prior to being read on the envision plate reader. 100 ng/ml of Propidium Iodide was used as the positive intercalation control.

Row | Compound | Potency
1 | CCN(CC)C(=S)SSC(=S)N(CC)CC | inactive
2 | O=[N+]([O-])c1cc(/C=N/Nc2nc3ccccc3[nH]2)c(O)cc1O | 22.4 µM (active)
3 | CC(/C=C/c1ccccc1)=N/NC(=O)c1cc([N+](=O)[O-])cc([N+](=O)[O-])c1 | inactive
4 | CCN(CC)c1ccc(N=Cc2ccccc2[N+](=O)[O-])cc1 | 3.16 µM (active)
5 | CSc1nnc2c3ccccc3n(CCc3ccccc3)c2n1 | inactive
6 | CCCNC1=C(N(C(C)=O)c2cccc(F)c2)C(=O)c2ccccc2C1=O | inactive
7 | CC(=O)/C(C#N)=C1\NC(=O)C(Cc2ccc(C)c(C)c2)S1 (configuration not stated) | inactive
8 | O=C1C(Nc2ccccc2)=C/C(=N/S(=O)(=O)c2cccs2)c2ccccc21 | 2.82 µM (active)
9 | Cc1ccc(Cl)cc1N(CC(=O)N1CCCCCC1)S(C)(=O)=O | inactive
10 | CSc1nc(-c2ccc(C)cc2)nc(C(Cl)Cl)n1 | inactive
11 | Cc1ccccc1C(=O)NNC(=S)Nc1cccc(C(F)(F)F)c1 | inactive
12 | O=C1C(=Cc2cccs2)C(=O)c2ccccc21 | inactive
13 | Cc1cc(C)c(S(=O)(=O)/N=C2/C=C(Sc3ncn[nH]3)C(=O)c3ccccc32)cc1C | 12.6 µM (active)
14 | CCOC(=O)NC1(Nc2ccc(C)cc2)Oc2ccccc2O1 | inactive
15 | Nc1ccc2c(c1)C(=O)C(=O)c1ccccc1-2 | 12.6 µM (active)
16 | O=C(Nc1ccc(NC(=O)C2CC2)cn1)c1ccccc1Cl | inactive
17 | O=c1[nH]cnc2c1C(c1ccccc1[N+](=O)[O-])c1c(nc[nH]c1=O)O2 | inactive
18 | CCOC(=O)CSc1nc2c(sc3ccc([N+](=O)[O-])cc32)c(=O)n1Cc1ccco1 | inactive
19 | COC(=O)c1ccc(CSc2ccccc2C)o1 | inactive
20 | O=C1C(=O)c2ccc(-c3ccccc3)cc2-c2ccccc21 | 4.47 µM (active)
21 | Cc1ccc(NC2=C/C(=N/S(=O)(=O)c3cccs3)c3ccccc3C2=O)cc1 | 3.55 µM (active)
22 | C/C(=N/OCO/N=C(/C)c1ccc(F)cc1)c1ccc(F)cc1 | inactive
23 | O=C(Nc1cccnc1)c1cccs1 | inactive
24 | Cc1cc(=O)[nH]c(N=N/C(=N/Nc2ccccc2C)c2ccccc2)n1 | 2 µM (active)
25 | Nc1cccc(-c2nc3ccc(N)cc3s2)c1 | inactive
26 | CCOC(=O)c1c(NC(=O)c2c(-c3ccccc3)noc2C)sc(C)c1-c1ccccc1 | inactive
27 | CC(=O)Nc1ccc(S(=O)(=O)Oc2ccc3c(c2)C(C)=CC(C)(C)N3)cc1 | inactive
